Assay results as given in PubChem BioAssay (Tox21).
Unmarked numbers belong to inactive results. Calls follow the shape of the full dose curve.

assay: qHTS assay to identify small molecule agonists of the sonic hedgehog signaling (Shh) pathway (AID 1259368); details: NIH/3T3 Gli1-Luc reporter, luciferase, 24 h, active compounds read high; series mostly up to 92.4 µM; activity change: at the top concentration;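 also: NIH/3T3-derived 3T3Gli1-Luc cells carrying a stable Gli1-driven firefly luciferase reporter; nearly all actives have a fitted effect of over 15% in size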
Source text: National Center for Advancing Translational Sciences [NCATS]
NIH Chemical Genomics Center [NCGC]
U.S. Environmental Protection Agency [EPA]
National Institutes of Environmental Health Sciences [NIEHS]
National Toxicology Program [NTP]
The sonic hedgehog (Shh) pathway is essential for normal embryonic development. Dysregulation of the Shh pathway can cause severe developmental defects in organs. Therefore chemicals that interfere with the pathway are potential developmental toxicants. A cell line designated 3T3Gli1-Luc (DMB/OARSA/CFSAN/FDA, Laurel, MD), a NIH/3T3 derived clone containing stably integrated Gli1-Luc reporter is used to detect chemical interference of the Shh pathway, by changes in the expression of the firefly Luc gene under the control of the Gli1 transcriptional response element. This cell line was used to screen Tox21 libraries for identifying and prioritizing the potential developmental toxicants that interfere Shh pathway.
3T3 Gli1-Luc cells were dispensed at 2,000 per well in 5uL of culture medium into white solid bottom 1536-well plates (Greiner Bio-One, Monroe, NC) using a Multidrop Combi (Thermo Scientific, Waltham, MA) dispenser. The assay plates were incubated at 37 C and 5% CO2 for 4hr, and then 23nL of compounds dissolved in DMSO and positive control were transferred using a Pintool station (Wako, San Diego, CA). The assay plates were incubated at 37C and 5% CO2 for 24hr. For luciferase read, 4uL of Amplite Luciferase reporter gene assay reagent (AAT Bioquest, Inc. Sunnyvale, CA) was added to each well of the assay plates using Flying Reagent Dispenser (FRD, Aurora Discovery, San Diego, CA) and incubated at room temperature for 30min. The luminescence signal was measured using a ViewLux plate reader (Perkin Elmer, Shelton, CT).
% is scaled to controls: 0 for no effect and ±100 for the full control effect.

Structure (SMILES) | activity change
COc1cc2c(Nc3ccc(Br)cc3F)ncnc2cc1OCC1CCN(C)CC1 | -0.034% [at 42.5 µM]
C=CCOc1cc(Cl)ccc1C(=O)NCCN(CC)CC | -0.106% [at 42.5 µM]
C=CCOc1c(Br)cc(C(C)(C)c2cc(Br)c(OCC=C)c(Br)c2)cc1Br | 0.281% [at 42.5 µM]
CCC(CO)CO | -0.13%
CN=C(NC#N)NCCSCc1csc(N=C(N)N)n1 | 0% [at 42.5 µM]
CC(C)SCc1ccco1 | -0.463% [at 42.5 µM]
C/C=C(\C)C(=O)OCC/C=C\CC | 0.275%
O=c1cc(O)c(Cl)c[nH]1 | -1.38% [at 42.5 µM]
CCC(C)(CCC(C)C)C(=O)[O-].CCC(C)(CCC(C)C)C(=O)[O-].[Zn+2] (stereo not given) | -7.56%
NS(=O)(=O)c1ccccc1OC(F)(F)F | -1.04%
Nc1cc(C(=O)O)ccc1Cl | 0.104%
Cc1cccc(C(=O)O)c1[N+](=O)[O-] | 0.87%
COCCOCCOCCOC | -0.52%
CCCC(C)CC (stereo not given) | 0.634%
CC(C)CCCC(C)CC=O (stereo not given) | -1.12%
Cc1ccc(C(=O)C(=O)O)cc1C | 1.13% [at 42.5 µM]
CC(=O)c1ccc(OCC(=O)N2CCCCC2)cc1 | 4.81% [at 42.5 µM]
CN(C1CCCCC1)S(=O)(=O)c1ccccc1N | 0.487%
O=C(COCCOCCOCC(=O)Nc1c(I)cc(I)c(C(=O)O)c1I)Nc1c(I)cc(I)c(C(=O)O)c1I | 0.0164% [at 42.5 µM]
CCCCCCCC/C=C\CCCCCCCC(=O)OC[C@@H](O)[C@H]1OC[C@H](O)[C@H]1O | 1.13%

Structure (SMILES) | activity change
Nc1c(NC/C=C\COc2cc(CN3CCCCC3)ccn2)c(=O)c1=O | -1% [at 18.9 µM]
CCOC(=O)CCCCCCCCC(=O)OCC | 0.114%
FC(F)(F)c1ccc(Cl)cc1Cl | 3.33%
CCCOCCOCCOCCO | -0.304%
NC(=O)NC(=O)Cc1ccccc1 | -0.581% [at 42.5 µM]
O=C(O)c1c(Cl)ccc(Cl)c1Cl | -0.453%
Cc1cccc(Nc2ccncc2S(=O)(=O)NC(=O)NC(C)C)c1 | 0.268% [at 42.5 µM]
CN[C@@H]1[C@H](O)[C@H](NC)[C@H]2O[C@@]3(O)C(=O)C[C@@H](C)O[C@H]3O[C@@H]2[C@H]1O | 0.441% [at 42.5 µM]
CCCCCCCC[Si](OCC)(OCC)OCC | -1.76%
CCOC(=O)CCc1ccccc1 | 0.385%
CCOC(=O)OCC/C(SC(=O)OCC)=C(\C)N(C=O)Cc1cnc(C)nc1N | -0.45% [at 42.5 µM]
CCC1Nc2cc(Cl)c(S(N)(=O)=O)cc2S(=O)(=O)N1 (stereo not given) | -0.295% [at 42.5 µM]
CCCCCCCCCCCCCC(=O)OC | 1.34%
CC(=O)N1CCN(c2ccc(O)cc2)CC1 | 0.304% [at 42.5 µM]
CC(=O)OC[C@H]1O[C@@H](OC(C)=O)[C@H](OC(C)=O)[C@@H]1OC(C)=O | -0.068% [at 42.5 µM]
O=C(O)Cc1cccc(-c2cc(CCCCCCc3ccc(O[C@H]4O[C@H](CO)[C@@H](O)[C@H](O)[C@@H]4O)c(-c4cccc(CC(=O)O)c4)c3)ccc2O[C@H]2O[C@H](CO)[C@@H](O)[C@H](O)[C@@H]2O)c1 | -0.0491% [at 0.349 µM]
Cc1ccc2c(c1)c1c3n2CCNC3CCC1 (stereo not given) | -0.999% [at 42.5 µM]
Cc1oc(=O)oc1CN1CCN(c2cc3c(cc2F)c(=O)c(C(=O)O)c2n3C(C)S2)CC1 (stereo not given) | -0.115% [at 42.5 µM]
CCCCC(=O)N(C)C | 0.146%
CCOC(=O)CC#N | -0.0944%
